EPAC2 antagonist = EPAC2 (human) antagonism; AID 720708; EPAC2 GEF exchange of Rap1B-BODIPY-GDP, fluorescence; 360,000 compounds, 0.18% hits; Q8WZA2; Potency, µM (top dose mostly 114 µM), hits mostly inhibitors; note: nearly all actives have a fitted effect of over 45% in size
EPAC1 antagonist = antagonists of human EPAC1; O95398; EPAC1 GEF assay, Rap1b-BODIPY-GDP exchange fluorescence; Potency, µM (doses to about 115 µM), actives largely listed as inhibitors; 360,000 compounds, 0.14% hits; note: nearly all actives have a fitted effect of over 50% in size
Target sequence (O95398 whole entry, looked up): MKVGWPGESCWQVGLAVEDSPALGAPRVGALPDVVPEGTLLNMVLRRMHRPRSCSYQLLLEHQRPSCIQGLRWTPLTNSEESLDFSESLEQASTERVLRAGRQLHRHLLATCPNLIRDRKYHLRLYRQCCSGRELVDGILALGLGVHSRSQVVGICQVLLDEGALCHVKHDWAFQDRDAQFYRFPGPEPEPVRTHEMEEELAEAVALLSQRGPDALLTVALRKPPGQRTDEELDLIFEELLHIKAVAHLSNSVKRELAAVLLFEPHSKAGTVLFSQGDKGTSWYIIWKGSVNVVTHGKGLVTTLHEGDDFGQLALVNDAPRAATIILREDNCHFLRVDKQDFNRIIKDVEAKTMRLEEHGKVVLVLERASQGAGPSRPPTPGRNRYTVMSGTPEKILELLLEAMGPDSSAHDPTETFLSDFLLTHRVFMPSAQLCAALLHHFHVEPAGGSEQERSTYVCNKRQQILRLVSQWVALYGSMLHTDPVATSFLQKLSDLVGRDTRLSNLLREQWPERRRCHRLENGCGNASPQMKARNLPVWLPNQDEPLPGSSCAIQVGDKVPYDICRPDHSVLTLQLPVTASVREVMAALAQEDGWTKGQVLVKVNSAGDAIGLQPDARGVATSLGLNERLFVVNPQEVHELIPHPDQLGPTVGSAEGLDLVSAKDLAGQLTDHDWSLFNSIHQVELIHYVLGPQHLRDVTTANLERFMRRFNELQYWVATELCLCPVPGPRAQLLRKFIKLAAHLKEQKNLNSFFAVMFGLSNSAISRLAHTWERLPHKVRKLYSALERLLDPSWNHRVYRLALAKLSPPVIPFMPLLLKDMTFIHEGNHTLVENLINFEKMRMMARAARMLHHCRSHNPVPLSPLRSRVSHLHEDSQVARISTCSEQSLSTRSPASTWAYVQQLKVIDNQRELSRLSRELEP
EPAC1 ag = agonists of human EPAC1; O95398; EPAC1 agonist qHTS, biochemical assay; response scale: 100% = response to 6.5 mM cAMP; Potency, µM (top dose mostly 154 µM), hits mostly activators; 360,000 compounds, 0.073% hits; AID 720707; note: nearly all actives have a fitted effect of over 60% in size
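Read-out is the fluorescence drop as BODIPY-GDP leaves Rap1B (480 nm excitation, 540 nm emission), recorded every 5 minutes over 30 minutes. Reactions held 100 nM EPAC1, 250 nM Rap1B–BODIPY-GDP and 50 uM GDP, with 6.5 mM cAMP setting full activation.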
EPAC2 agonist = agonists of human EPAC2 (RAPGEF4) | Potency, µM (series often up to 154 µM), usual class: activators | AID 720711 | Q8WZA2 | EPAC2 activation, biochemical qHTS; response scale: 100% = 6.5 mM cAMP response | 360,000 compounds, 0.079% hits; note: nearly all actives have a fitted effect of over 50% in size
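Exchange assay: 100 nM EPAC2 with 250 nM Rap1B-BODIPY-GDP and 50 uM GDP. Fluorescence (ex 480/em 540 nm) read every 5 min for 30 min at room temperature. Data normalized to 6.5 mM cAMP as agonist control.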
Rango complex inh = inhibitors of Rango-importin beta complex formation | AID 540263 | Potency, µM (doses to about 92.2 µM) | 340,000 compounds, 0.031% hits | Q14974 | Rango CFP/YFP FRET sensor + importin beta, 45 min; calls by dose curve; note: nearly all actives have a fitted effect of over 15% in size
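FRET biosensor Rango (snurportin 1 IBB between N-terminal EYFP and C-terminal Cerulean), 50 nM in PBS/1 mM DTT/0.02% Tween-20/0.1% BSA, preincubated 5 min RT with compound; 0.125 microM importin beta added, 45 min RT, CFP/YFP FRET ratio read.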
Rango dissoc inh = prevents RanGTP from dissociating the Rango-importin beta complex. O95149+P62826. Biochemical FRET Rango-importin beta, RanGTP-induced dissociation. Potency, µM (highest dose often 46.1 µM). 340,000 compounds, 0.071% hits; calls by dose curve; note: nearly all actives have a fitted effect of over 45% in size
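Two FRET readings bracket the reaction: one 5 min after compound meets Rango–importin beta, another 45 min after RanGTP-RCC1 (0.6 uM Ran, 0.2 uM RCC1, 2 mM GTP) is added. Only the second defines inhibition.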
Hits are given with their value; 0 = inactive; ? = inconclusive; - = no result shown. In the library only some 0.48% were active in any assay of this set; here they are far more common. Unless noted, calls come from the whole dose curve; as a rule, active = well fitted curve in the direction sought with a large enough effect; inconclusive = small, poorly fitted or top-dose-only effect, or another doubt; inactive = no such curve, though single readings can be large; an effect the other way counts as inactive or inconclusive.

SMILES	EPAC2 antagonist	EPAC1 antagonist	EPAC1 ag	EPAC2 agonist	Rango complex inh	Rango dissoc inh
COc1ccc(-c2csc(C3=C(O)CN(Cc4ccc(Cl)cc4)C3=N)n2)cc1OC	0	0	0	0	0	0
COc1ccccc1C1SCCN1S(C)(=O)=O (stereo unspecified)	0	0	0	7.94µM	0	0
CCc1nc2ccc(C(=O)Nc3cccc(OCC(=O)N(C)C)c3)cn2c1N(C=O)Cc1ccc(OC)cc1	0	0	0	0	-	-
CCN(CC)S(=O)(=O)c1ccc(C(=O)N2CCN=C2SCc2cccnc2)cc1	0	0	0	0	0	0
O=C(NCCOc1ccc(F)cc1)c1ccccc1SCc1ccccc1	50.1µM	0	0	0	0	0
COc1cccc(C2=NN(C(=O)c3ccco3)C(c3ccco3)C2)c1 (stereo unspecified)	14.1µM	0	0	0	?	0
CCc1ccc(-c2cc(C(F)(F)F)n3nc(C(=O)Nc4cnn(Cc5ccccc5C)c4)cc3n2)s1	0	0	0	0	?	?
Cc1cc(N2CCOCC2)nc2cc(O)ccc12	0	0	0	0	?	16.4µM
C[C@@H](NC(=O)C1(c2ccccc2)CCN(C(=O)OC(C)(C)C)CC1)C(=O)N[C@@H](C(=O)O)c1ccccc1	?	56.2µM	0	0	0	0
O=C(N/N=C/c1cccnc1)c1cccc(N2CCCC2=O)c1	0	0	0	0	0	0
O=c1[nH]c(O)c(C=Nc2ccc(Cl)cc2Cl)c(=O)[nH]1	0	0	0	0	0	0
CC(C)NC(=O)C1(C)CN(S(C)(=O)=O)CC(=O)N1CC(F)(F)F (stereo unspecified)	0	0	0	0	-	-
COc1cccc(OC)c1OC(=O)/C=C/c1ccc(C)o1	56.2µM	0	0	0	0	0
CC1(C(=O)NS(=O)(=O)c2cccc(F)c2)CCN1C(=O)C1(c2ccc(Cl)cc2)CCC1 (stereo unspecified)	?	0	0	0	-	-
CN(C)c1nc(Oc2ccc(=O)[nH]n2)nc(N2CCOCC2)n1	25.1µM	0	0	0	0	0
COc1cc(/C=C2\C(=N)N3N=C(S(C)(=O)=O)SC3=NC2=O)cc(OC)c1OCCOc1ccccc1C	?	50.1µM	0	0	0	0
Cc1cccc(C)c1-n1c(C)cc(/C=N\Nc2ccc([N+](=O)[O-])cn2)c1C	0	0	0	3.98µM	?	?
COC(=O)CC1(c2ccc(OC)cc2)C(=O)c2ccccc2C1=O	44.7µM	0	0	0	0	0
O=c1[nH]cc(N=Cc2cc(Cl)cc(Cl)c2O)c(=O)[nH]1	0	0	100µM	0	?	?
COC(=O)[C@]12CCCCC=C1N(CCc1ccc(OC)c(OC)c1)C(=O)[C@H](CC(=O)N1CCN(C(=O)c3ccco3)CC1)C2	0	0	0	0	-	-
Cc1c(CCC(=O)O)c(=O)oc2c(C)c3occ(-c4ccc(Cl)cc4)c3cc12	0	39.8µM	?	?	0	0
O=C1Nc2ccccc2-n2nnnc2C1N1CCN(c2ccccn2)CC1 (stereo unspecified)	0	0	0	0	-	-
COc1cccc(C2CC(c3cccs3)=NN2C(=O)c2ccco2)c1O (stereo unspecified)	35.5µM	0	0	0	0	0
COC(=O)[C@@]12C[C@@H](CC(=O)NCC3CCCCC3)C(=O)N(Cc3ccco3)C1=CCC(C)(C)C2	0	0	0	0	-	-
COc1cccc(OCCOc2ccc(/C=C3\C(=N)N4N=C(S(C)(=O)=O)SC4=NC3=O)cc2OC)c1	0	70.8µM	0	0	0	0
C[C@H](NC(=O)C1(c2ccccc2)CCN(C(=O)OC(C)(C)C)CC1)C(=O)N[C@@H](C(=O)O)c1ccccc1	0	0	0	0	0	0
COc1cccc(CN2CC(O)=C(c3nc(-c4ccc(Cl)cc4)cs3)C2=N)c1	0	0	0	6.31µM	0	0
Cc1cccc(C)c1N1C(=O)c2ccccc2NC(=O)C1C(=O)NCCc1ccccc1F (stereo unspecified)	0	0	0	0	-	-
